The panel holds about 83,000 compounds, 20% with a hit somewhere; the sample as a whole holds those more often.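 A percent growth of 40 corresponds to 60% growth inhibition; 0 means no net growth; -100 means all cells died. Active threshold: below 10.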 Calls of active or inactive are those of the source.
Legend:
Assay in all cases: NCI-60 one-dose screen, 48 h (100 = growth as untreated, 0 = no growth, -100 = all killed)
[1] = tested on: T-47D breast; settings: 10 µM
[2] = tested on: BT-549 breast; settings: 10 µM
[3] = tested on: MDA-MB-435 melanoma; settings: 10 µM
[4] = tested on: SW-620 colon; settings: 10 µM
[5] = tested on: MCF7 breast; settings: 10 µM unless noted
[6] = tested on: HCT-116 colon; settings: 10 µM
[7] = tested on: HCC-2998 colon; settings: 10 µM
[8] = tested on: KM12 colon; settings: 10 µM

Measured: growth

COc1cc2nc3cc([N+](=O)[O-])ccc3c(Cl)c2cc1OC
inactive: [1] 83.2% | [2] 51.3% | [3] 93.2% | [4] 104% | [5] 83% | [6] 95.7% | [7] 106% | [8] 110%

COc1cc(C2c3cc4c(cc3C3OC(=O)C2C3CO)OCO4)cc(OC)c1OC (centres undefined)
inactive: [1] 70.6% | [4] 23.1% | [5] 17% | [7] 19%
active: [2] -24.4% | [3] -45% | [6] 7.29% | [8] 1.84%

CC12CC3CC1C(C(=O)O2)C3C(=O)O (centres undefined)
inactive: [1] 108% | [2] 122% | [3] 109% | [4] 102% | [5] 108% | [6] 118% | [7] 95.8% | [8] 101%

Cc1ccc(CCCC(=O)O)c(C)c1
inactive: [1] 95.2% | [2] 101% | [3] 100% | [4] 99.7% | [5] 105% | [6] 103% | [7] 118% | [8] 107%

CC(C)=C(NC(=O)c1ccccc1)C(=O)O
inactive: [1] 116% | [2] 110% | [3] 110% | [4] 102% | [5] 112% | [6] 117% | [7] 101% | [8] 99.6%

NCCC(=O)c1ccc(Cl)cc1
inactive: [1] 91.4% | [2] 109% | [3] 110% | [4] 102% | [5] 110% | [6] 102% | [7] 97.6% | [8] 98.1%

COc1cc(/C=C/C(=O)c2ccccc2)cc(OC)c1OC
inactive: [1] 91.4% | [2] 72% | [3] 13.7% | [4] 12.3% | [6] 20.6% | [7] 94.3% | [8] 12.6%
active: [5] 9.65%

COC(=O)C(O)c1ccccc1 (centres undefined)
inactive: [1] 107% | [2] 109% | [3] 107% | [4] 111% | [5] 99.3% | [6] 97.7% | [7] 104% | [8] 106%

CC1CCCC(CC(N)=O)CC1 (centres undefined)
inactive: [1] 101% | [2] 116% | [3] 104% | [4] 105% | [5] 103% | [6] 98.4% | [7] 102% | [8] 107%

CC1=NN(c2ccccc2)C(=O)/C1=C\N1CC(=O)NC1=S
inactive: [1] 97.1% | [2] 107% | [3] 105% | [4] 106% | [5] 103% | [6] 106% | [7] 108% | [8] 103%

Nc1ccc(N=Nc2ccc(O)cc2)c(N)n1
inactive: [1] 82.8% | [2] 57.2% | [3] 69.3% | [4] 104% | [5] 93.4% | [6] 86.3% | [7] 81.5% | [8] 43.2%

CN(C)c1ccc(S(=O)(=O)O)cc1
inactive: [1] 87.6% | [2] 98.6% | [3] 110% | [4] 111% | [5] 99.8% | [6] 96% | [7] 103% | [8] 104%

c1ccc(CN2COc3c(ccc4c3OCN(Cc3ccccc3)C4)C2)cc1
active: [7] -14.5%
inactive: [1] 13.1% | [2] 12.6% | [3] 22.1% | [4] 29.8% | [5] 28.5% | [6] 22% | [8] 25.3%
